Test results: the supplement of paper PMC10849652
Targets with a hit are over-represented here; the source holds about 8,800 in all. About 0.5% of all pairs of compound and target were hits.

Experiments:
Test in all cases: log2 fold change, soluble protein after heating vs DMSO (PISA); higher = thermal stabilisation; K562 lysate, 10 uM; active = over 0.2 and 3.5 SD of the protein, either way, in both replicates (recomputed)
alvocidib = compound: CN1CC[C@H](c2c(O)cc(O)c3c(=O)cc(-c4ccccc4Cl)oc23)[C@H](O)C1 [alvocidib]
How it was run: (§1)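 Soluble protein was defined as the supernatant remaining after 21,000xg for 90 min, following pooling of heated aliquots and adjustment to 0.5% NP-40 at 4°C. Before that, crude K562 extract at 1 mg/mL protein in PBS pH 7.4 with 1 mM MgCl2 was treated with 10 μM compound for 30 min and heated for 3 min across 48°C-58°C. Quantification used TMTpro 16plex LC-MS/MS with channel sums equalised, and values are log-two fold changes in thermal stability relative to solvent controls from duplicates.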

Tubastatin A = compound: CN1CCc2c(c3ccccc3n2Cc2ccc(C(=O)NO)cc2)C1 [Tubastatin A]
How it was run: as §1

[1] = compound: CNC(=O)C1=CC=CC=C1NC2=NC(=NC=C2Cl)NC3=C(C=C(C=C3)N4CCOCC4)OC
How it was run: as §1

defactinib = compound: CNC(=O)c1ccc(Nc2ncc(C(F)(F)F)c(NCc3nccnc3N(C)S(C)(=O)=O)n2)cc1 [defactinib]
How it was run: as §1

[2] = compound: CNc1nc(-c2ccc3c(N)n[nH]c3c2)cc(N2C[C@@H](C(=O)NC3CCCCC3)CC[C@H]2C)n1
How it was run: as §1

encorafenib = compound: COC(=O)N[C@@H](C)CNc1nccc(-c2cn(C(C)C)nc2-c2cc(Cl)cc(NS(C)(=O)=O)c2F)n1 [encorafenib]
How it was run: as §1

[3] = compound: COC(=O)[C@H](CCSC)NC(=O)C1=C(C=C(C=C1)NC[C@H](CS)N)C2=CC=CC=C2
How it was run: as §1

alisertib = compound: COc1cc(Nc2ncc3c(n2)-c2ccc(Cl)cc2C(c2c(F)cccc2OC)=NC3)ccc1C(=O)O [alisertib]
How it was run: as §1

[4] = compound: COc1cc2nc(-c3cc(F)ccc3O)nc(N[C@@H]3CNC[C@H]3C(C)(C)O)c2cc1OC
How it was run: as §1

gefitinib = compound: COc1cc2ncnc(Nc3ccc(F)c(Cl)c3)c2cc1OCCCN1CCOCC1 [gefitinib]
How it was run: as §1

Measured: log2 fold change

GUSB (UniProt P08236)
inactive: alvocidib -0.278 | Tubastatin A 0.022 | [1] 0.017 | defactinib 0.015 | [2] -0.027 | encorafenib 0.089 | [3] -0.019 | alisertib 0.089 | [4] 0.071 | gefitinib -0.049

GMPS (UniProt P49915)
inactive: alvocidib 0.04 | Tubastatin A -0.065 | [1] -0.009 | defactinib 0.014 | [2] -0.025 | encorafenib -0.022 | [3] 0.025 | alisertib 0.005 | [4] -0.003 | gefitinib -0.026

GON4L (UniProt Q3T8J9)
inactive: alvocidib 0.019 | Tubastatin A -0.114 | [1] 0.028 | defactinib -0.001 | [2] 0.007 | encorafenib 0.092 | [3] 0.107 | alisertib -0.015 | [4] -0.027 | gefitinib -0.074

GYPA, A0A2R8Y7F9
inactive: alvocidib -0.218

ISY1 isoform 1 (UniProt Q9ULR0)
Chain of UniProt Q9ULR0 (Q9ULR0 whole entry, looked up): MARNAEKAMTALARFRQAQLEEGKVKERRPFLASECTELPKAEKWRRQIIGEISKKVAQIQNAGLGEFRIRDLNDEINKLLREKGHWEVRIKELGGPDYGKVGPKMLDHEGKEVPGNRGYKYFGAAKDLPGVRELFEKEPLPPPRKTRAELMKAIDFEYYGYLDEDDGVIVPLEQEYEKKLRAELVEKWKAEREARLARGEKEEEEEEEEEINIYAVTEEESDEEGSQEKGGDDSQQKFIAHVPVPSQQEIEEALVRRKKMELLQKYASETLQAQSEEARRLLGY
active: [2] 0.366
inactive: alvocidib -0.05 | Tubastatin A -0.03 | [1] 0.013 | defactinib 0.082 | encorafenib -0.03 | [3] -0.149 | alisertib -0.012 | [4] 0.016 | gefitinib 0.075

HDAC6 (UniProt Q9UBN7)
inactive: alvocidib -0.006 | Tubastatin A 0.11 | [1] -0.015 | defactinib -0.003 | [2] -0.013 | encorafenib -0.017 | [3] 0.06 | alisertib 0.013 | [4] 0.001 | gefitinib -0.012

INTS7 (UniProt Q9NVH2)
inactive: alvocidib -0.012 | Tubastatin A 0.008 | [1] -0.025 | defactinib -0.125 | [2] -0.017 | encorafenib 0.067 | [3] 0.017 | alisertib -0.022 | [4] -0.018 | gefitinib 0.028

GTF3C3 (UniProt Q9Y5Q9)
Chain of UniProt Q9Y5Q9 (Q9Y5Q9 whole entry, looked up): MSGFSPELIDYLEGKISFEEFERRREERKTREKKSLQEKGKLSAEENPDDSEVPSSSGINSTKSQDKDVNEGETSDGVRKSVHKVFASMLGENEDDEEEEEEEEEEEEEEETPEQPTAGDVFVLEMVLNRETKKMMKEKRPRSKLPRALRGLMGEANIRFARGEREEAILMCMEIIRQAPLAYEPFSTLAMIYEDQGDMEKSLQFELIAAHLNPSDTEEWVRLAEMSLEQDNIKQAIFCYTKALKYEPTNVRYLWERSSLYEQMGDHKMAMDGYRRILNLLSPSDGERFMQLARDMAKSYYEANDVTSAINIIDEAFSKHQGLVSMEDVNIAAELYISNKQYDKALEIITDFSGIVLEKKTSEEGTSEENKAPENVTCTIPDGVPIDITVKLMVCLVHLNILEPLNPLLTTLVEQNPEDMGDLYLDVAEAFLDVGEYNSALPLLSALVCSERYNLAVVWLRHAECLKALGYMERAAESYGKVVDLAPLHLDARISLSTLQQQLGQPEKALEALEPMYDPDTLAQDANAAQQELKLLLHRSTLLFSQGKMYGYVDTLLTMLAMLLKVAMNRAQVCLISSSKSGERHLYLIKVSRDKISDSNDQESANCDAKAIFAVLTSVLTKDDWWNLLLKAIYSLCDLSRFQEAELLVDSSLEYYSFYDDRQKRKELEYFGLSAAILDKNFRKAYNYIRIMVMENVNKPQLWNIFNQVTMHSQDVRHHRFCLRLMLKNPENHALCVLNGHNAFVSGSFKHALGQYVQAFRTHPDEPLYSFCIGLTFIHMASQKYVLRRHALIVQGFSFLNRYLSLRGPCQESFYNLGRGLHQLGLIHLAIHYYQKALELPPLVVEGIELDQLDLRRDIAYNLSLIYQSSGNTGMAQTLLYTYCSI
inactive: alvocidib -0.018 | Tubastatin A -0.147 | [1] 0.043 | defactinib -0.007 | [2] 0.04 | encorafenib -0.001 | [3] 0.065 | alisertib -0.006 | [4] 0.02 | gefitinib -0.006

IL18R1 (UniProt Q13478)
Chain of UniProt Q13478 (Q13478 whole entry, looked up): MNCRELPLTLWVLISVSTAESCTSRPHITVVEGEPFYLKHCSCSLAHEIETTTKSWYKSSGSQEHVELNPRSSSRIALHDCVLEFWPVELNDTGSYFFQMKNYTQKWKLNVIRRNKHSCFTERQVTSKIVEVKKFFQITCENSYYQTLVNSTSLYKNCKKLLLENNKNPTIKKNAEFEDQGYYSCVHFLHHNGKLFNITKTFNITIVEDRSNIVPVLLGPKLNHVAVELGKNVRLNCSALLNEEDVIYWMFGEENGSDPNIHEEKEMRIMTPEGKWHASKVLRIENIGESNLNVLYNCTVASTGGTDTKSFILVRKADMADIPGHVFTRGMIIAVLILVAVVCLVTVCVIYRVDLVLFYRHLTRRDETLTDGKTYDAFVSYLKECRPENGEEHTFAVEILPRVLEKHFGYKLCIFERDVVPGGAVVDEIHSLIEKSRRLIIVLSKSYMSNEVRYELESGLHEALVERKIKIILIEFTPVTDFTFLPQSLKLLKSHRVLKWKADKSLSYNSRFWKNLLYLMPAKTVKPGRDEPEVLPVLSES
inactive: alvocidib -0.148 | Tubastatin A 0.008 | [1] -0.106 | defactinib -0.322 | [2] 0.056 | encorafenib 0.116 | [3] 0.142 | alisertib -0.098 | [4] -0.014 | gefitinib -0.039

HDLBP, A0A024R4E5
inactive: alvocidib -0.004 | Tubastatin A -0.082 | [1] 0.01 | defactinib 0.001 | [2] 0.004 | encorafenib 0.028 | [3] 0.073 | alisertib -0.005 | [4] 0.003 | gefitinib 0.003

IMMT (UniProt Q16891)
inactive: alvocidib 0.031 | Tubastatin A -0.079 | [1] -0.03 | defactinib 0.019 | [2] -0.041 | encorafenib 0.014 | [3] -0.045 | alisertib 0.034 | [4] -0.145 | gefitinib -0.022

GRB10 (UniProt Q13322)
inactive: alvocidib -0.061 | Tubastatin A -0.226 | [1] 0.015 | defactinib 0.003 | [2] 0.02 | encorafenib 0.065 | [3] 0.01 | alisertib 0 | [4] -0.02 | gefitinib -0.043

HDAC2 (UniProt Q92769)
Chain of UniProt Q92769 (Q92769 whole entry, looked up): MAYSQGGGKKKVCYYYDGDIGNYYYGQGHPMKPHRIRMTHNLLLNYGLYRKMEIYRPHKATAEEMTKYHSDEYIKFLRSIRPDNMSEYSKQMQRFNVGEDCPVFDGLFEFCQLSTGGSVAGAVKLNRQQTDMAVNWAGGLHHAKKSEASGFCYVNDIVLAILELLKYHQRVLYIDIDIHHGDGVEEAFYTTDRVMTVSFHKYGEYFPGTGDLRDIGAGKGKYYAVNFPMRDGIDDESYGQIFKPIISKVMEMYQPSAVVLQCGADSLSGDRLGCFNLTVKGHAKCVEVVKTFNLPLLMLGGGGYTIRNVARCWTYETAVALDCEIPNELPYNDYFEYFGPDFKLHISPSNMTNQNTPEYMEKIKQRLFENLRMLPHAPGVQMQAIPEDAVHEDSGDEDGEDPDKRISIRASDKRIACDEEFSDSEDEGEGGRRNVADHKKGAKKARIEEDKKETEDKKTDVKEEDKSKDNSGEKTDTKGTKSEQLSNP
inactive: alvocidib -0.01 | Tubastatin A -0.012 | [1] -0.007 | defactinib 0.006 | [2] 0.003 | encorafenib -0.006 | [3] 0.007 | alisertib 0.002 | [4] 0 | gefitinib 0.013

HNRNPH2 (UniProt P55795)
inactive: alvocidib -0.003 | Tubastatin A -0.209 | [1] 0.02 | defactinib 0.019 | [2] -0.043 | encorafenib 0.037 | [3] -0.032 | alisertib -0.004 | [4] -0.007 | gefitinib -0.047

HMGN4 (UniProt O00479)
inactive: alvocidib 0.581 | Tubastatin A -0.001 | [1] 0.01 | defactinib 0.122 | [2] 0.235 | encorafenib -0.072 | [3] -0.046 | alisertib -0.074 | [4] -0.036 | gefitinib 0.111

KDM6A (UniProt O15550)
inactive: alvocidib -0.057 | Tubastatin A -0.057 | [1] 0.041 | defactinib -0.048 | [2] 0.006 | encorafenib 0.054 | [3] 0.018 | alisertib -0.025 | [4] -0.005 | gefitinib -0.011

HDHD5 (UniProt Q9BXW7)
Chain of UniProt Q9BXW7 (Q9BXW7 whole entry, looked up): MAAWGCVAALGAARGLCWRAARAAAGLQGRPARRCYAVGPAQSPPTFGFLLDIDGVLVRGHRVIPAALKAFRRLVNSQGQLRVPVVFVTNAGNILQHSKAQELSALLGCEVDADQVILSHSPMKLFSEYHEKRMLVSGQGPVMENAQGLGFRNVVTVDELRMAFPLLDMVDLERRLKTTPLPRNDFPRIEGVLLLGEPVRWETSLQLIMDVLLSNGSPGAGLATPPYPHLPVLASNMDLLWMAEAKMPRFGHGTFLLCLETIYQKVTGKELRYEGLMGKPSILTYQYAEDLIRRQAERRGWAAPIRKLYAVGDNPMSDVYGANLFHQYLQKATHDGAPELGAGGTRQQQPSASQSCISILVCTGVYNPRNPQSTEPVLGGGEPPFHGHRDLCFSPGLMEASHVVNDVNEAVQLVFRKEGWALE
inactive: alvocidib -0.097 | Tubastatin A -0.078 | [1] 0.041 | defactinib -0.069 | [2] 0.034 | encorafenib 0.026 | [3] 0.024 | alisertib 0.031 | [4] 0.012 | gefitinib -0.063

HERC2 (UniProt O95714)
active: Tubastatin A -0.316
inactive: alvocidib -0.075 | [1] -0.109 | defactinib -0.085 | [2] -0.077 | encorafenib 0.027 | [3] 0.111 | alisertib -0.007 | [4] 0.005 | gefitinib 0.004

IMMT (UniProt C9J406)
inactive: alvocidib -0.027 | Tubastatin A -0.076 | [1] -0.162 | defactinib 0.075 | [2] 0.008 | encorafenib -0.085 | [3] -0.166 | alisertib -0.031 | [4] -0.073 | gefitinib -0.052

INTS5 (UniProt Q6P9B9)
inactive: alvocidib 0.038 | Tubastatin A -0.055 | [1] 0.027 | defactinib 0.017 | [2] -0.047 | encorafenib 0.02 | [3] -0.259 | alisertib 0.028 | [4] 0.013 | gefitinib 0.045

GSE1 (UniProt Q14687)
inactive: alvocidib -0.032 | Tubastatin A -0.155 | [1] 0.014 | defactinib -0.006 | [2] -0.001 | encorafenib 0.017 | [3] 0.05 | alisertib -0.017 | [4] 0.027 | gefitinib 0.013

HSPA8 (UniProt E9PK54)
inactive: alvocidib -0.047 | Tubastatin A 0.036 | [1] -0.066 | defactinib -0.041 | [2] -0.05 | encorafenib -0.025 | [3] -0.004 | alisertib -0.016 | [4] 0.016 | gefitinib -0.051

HAUS5 (UniProt O94927)
inactive: alvocidib 0.062 | Tubastatin A -0.146 | [1] 0.007 | defactinib 0.026 | [2] 0.015 | encorafenib -0.006 | [3] 0.092 | alisertib -0.01 | [4] 0.006 | gefitinib -0.007

HNRNPUL2 (UniProt Q1KMD3)
inactive: alvocidib -0.001 | Tubastatin A 0.007 | [1] 0.004 | defactinib 0.002 | [2] -0.009 | encorafenib -0.023 | [3] 0.105 | alisertib 0.009 | [4] 0.019 | gefitinib -0.023

IMPDH1 isoform 6 (UniProt P20839)
Chain of UniProt P20839 (P20839 whole entry, looked up): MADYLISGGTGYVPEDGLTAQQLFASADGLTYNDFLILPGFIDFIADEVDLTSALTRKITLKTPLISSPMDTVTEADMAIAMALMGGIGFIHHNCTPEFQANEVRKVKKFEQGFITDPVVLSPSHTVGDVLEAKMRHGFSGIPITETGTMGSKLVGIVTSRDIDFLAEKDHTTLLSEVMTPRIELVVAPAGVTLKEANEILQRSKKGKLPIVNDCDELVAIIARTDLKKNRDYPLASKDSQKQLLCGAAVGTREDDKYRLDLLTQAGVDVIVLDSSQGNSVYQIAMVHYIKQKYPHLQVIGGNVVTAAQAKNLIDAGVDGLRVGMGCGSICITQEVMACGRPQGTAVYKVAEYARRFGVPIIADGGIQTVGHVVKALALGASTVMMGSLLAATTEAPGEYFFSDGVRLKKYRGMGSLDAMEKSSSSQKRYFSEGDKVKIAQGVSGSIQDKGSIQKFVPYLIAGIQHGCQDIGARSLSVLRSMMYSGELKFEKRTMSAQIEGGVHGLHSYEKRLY
active: Tubastatin A -0.226 | [3] -0.478
inactive: alvocidib -0.009 | [1] 0.002 | defactinib -0.002 | [2] 0.018 | encorafenib -0.001 | alisertib 0.004 | [4] -0.002 | gefitinib 0.005

HLTF (UniProt Q14527)
inactive: alvocidib -0.027 | Tubastatin A -0.083 | [1] -0.001 | defactinib 0.028 | [2] 0.025 | encorafenib 0.004 | [3] 0.104 | alisertib 0.048 | [4] 0.01 | gefitinib 0.076

IMPACT (UniProt Q9P2X3)
Chain of UniProt Q9P2X3 (Q9P2X3 whole entry, looked up): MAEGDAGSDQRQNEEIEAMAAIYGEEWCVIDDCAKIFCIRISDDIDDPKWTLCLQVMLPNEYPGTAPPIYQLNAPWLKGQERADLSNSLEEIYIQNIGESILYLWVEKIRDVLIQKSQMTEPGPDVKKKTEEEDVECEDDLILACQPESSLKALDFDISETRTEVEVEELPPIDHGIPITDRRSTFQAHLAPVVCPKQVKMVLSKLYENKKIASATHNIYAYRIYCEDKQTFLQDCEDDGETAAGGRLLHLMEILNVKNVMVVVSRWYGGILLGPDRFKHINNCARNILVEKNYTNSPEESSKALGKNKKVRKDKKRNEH
inactive: alvocidib 0.002 | Tubastatin A -0.04 | [1] -0.006 | defactinib 0.013 | [2] -0.05 | encorafenib 0.063 | [3] -0.083 | alisertib -0.024 | [4] -0.044 | gefitinib 0.167

IFNGR1 (UniProt P15260)
Chain of UniProt P15260 (P15260 whole entry, looked up): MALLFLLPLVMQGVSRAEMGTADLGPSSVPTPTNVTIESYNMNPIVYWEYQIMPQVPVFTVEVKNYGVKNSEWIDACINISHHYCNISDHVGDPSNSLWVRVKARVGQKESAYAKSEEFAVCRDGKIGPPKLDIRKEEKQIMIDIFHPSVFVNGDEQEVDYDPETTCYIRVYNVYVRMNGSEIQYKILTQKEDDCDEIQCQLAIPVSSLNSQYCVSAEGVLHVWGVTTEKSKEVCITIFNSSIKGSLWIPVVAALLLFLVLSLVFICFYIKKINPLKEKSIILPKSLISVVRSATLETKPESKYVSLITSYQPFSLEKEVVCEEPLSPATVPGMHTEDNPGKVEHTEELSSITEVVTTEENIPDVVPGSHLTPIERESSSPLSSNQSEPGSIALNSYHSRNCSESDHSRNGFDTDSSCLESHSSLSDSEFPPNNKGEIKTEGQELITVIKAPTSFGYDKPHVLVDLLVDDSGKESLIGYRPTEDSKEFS
inactive: alvocidib -0.348 | Tubastatin A 0.157 | [1] -0.022 | defactinib -0.164 | [2] 0.272 | encorafenib -0.018 | [3] -0.002 | alisertib 0.138 | [4] 0.106 | gefitinib -0.036

ITPKA (UniProt P23677)
Chain of UniProt P23677 (P23677 whole entry, looked up): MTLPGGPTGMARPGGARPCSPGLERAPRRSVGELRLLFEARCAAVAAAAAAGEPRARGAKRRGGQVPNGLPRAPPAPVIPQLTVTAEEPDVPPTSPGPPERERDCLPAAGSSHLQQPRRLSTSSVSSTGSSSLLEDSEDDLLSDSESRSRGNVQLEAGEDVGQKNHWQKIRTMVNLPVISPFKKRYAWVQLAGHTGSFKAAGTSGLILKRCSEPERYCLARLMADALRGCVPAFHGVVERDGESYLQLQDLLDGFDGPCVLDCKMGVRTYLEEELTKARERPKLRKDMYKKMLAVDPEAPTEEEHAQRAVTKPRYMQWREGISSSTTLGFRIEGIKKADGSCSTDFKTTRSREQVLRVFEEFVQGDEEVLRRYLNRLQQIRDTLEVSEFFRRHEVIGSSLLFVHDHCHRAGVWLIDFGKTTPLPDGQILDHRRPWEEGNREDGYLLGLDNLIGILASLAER
active: [3] 0.375
inactive: alvocidib -0.001 | Tubastatin A -0.194 | [1] -0.017 | defactinib 0.017 | [2] 0.015 | encorafenib -0.021 | alisertib -0.004 | [4] 0 | gefitinib 0.011

GTF2A1 (UniProt P52655)
Chain of UniProt P52655 (P52655 whole entry, looked up): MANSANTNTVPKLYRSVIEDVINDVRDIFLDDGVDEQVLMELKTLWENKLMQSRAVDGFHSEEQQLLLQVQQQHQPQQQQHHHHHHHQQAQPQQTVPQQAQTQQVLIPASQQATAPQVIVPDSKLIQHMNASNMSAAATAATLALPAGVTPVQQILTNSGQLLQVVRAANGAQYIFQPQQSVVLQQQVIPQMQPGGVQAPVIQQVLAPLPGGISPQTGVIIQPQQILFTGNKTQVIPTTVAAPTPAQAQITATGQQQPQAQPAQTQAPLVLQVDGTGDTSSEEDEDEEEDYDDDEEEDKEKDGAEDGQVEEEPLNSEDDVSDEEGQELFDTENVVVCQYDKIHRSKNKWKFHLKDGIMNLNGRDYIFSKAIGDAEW
inactive: alvocidib 0.165 | Tubastatin A 0.006 | [1] -0.047 | defactinib 0.033 | [2] 0.048 | encorafenib -0.005 | [3] -0.026 | alisertib -0.029 | [4] -0.024 | gefitinib 0.008
